# Source: PubChem BioAssay AID2496 (Sanford-Burnham Center for Chemical Genomics, 2010)
# Calls of active or inactive are those of the source. Rule as the data show it: active = IC50 below about 40 µM; inactive = the rest.
# Assay: compound optical interference in time-resolved FRET – biochemical, fluorescence ratio, artefact control, SAR follow-up (AID 2496)
# Settings: HTRF spectral interference counter-screen
structure (smiles),measurement,value
O=C(c1ccc2nc(-c3ccco3)c(-c3ccco3)nc2c1)N1CCC2(CC1)OCCO2,IC50,> 50 µM (inactive)
